Bioassay records deposited in PubChem BioAssay by National Center for Advancing Translational Sciences (NCATS).
Casp1 inh: blocks human caspase-1 allosterically or competitively; P29466; Caspase-1 enzyme, Ac-WEHD-AFC fluorogenic rate; Potency, µM (highest dose often 57.5 µM), inactives show top-dose activity change, negative = inhibition, usual class: inhibitors; 0.03% of 75,000 active;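 further: plate controls were vehicle for no effect and no substrate for full effect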
GBA mod: human lysosomal glucosylceramidase modulation | P04062 | purified enzyme, resorufin glucoside fluorescence (screen aimed at inhibitors), 20 min | Potency, µM | 1.1% of 48,000 active | AID 360; in the data active means potency below about 15 µM; inconclusive means mostly about 16 µM to 33 µM;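 further: the screen sought inhibitors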
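Compounds titrated against 0.2 nM normal enzyme, 30 uM resorufin beta-D-glucopyranoside substrate, citrate/phosphate buffer with taurocholate and tween-20, pH 5.9. Reaction ran 20 min at room temperature; fluorescence (Ex 548/Em 600) gave AC50.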
Casp7 inh: allosteric or competitive inhibitors of human caspase-7 | 0.02% of 75,000 active | P55210 | Potency, µM (top dose mostly 57.5 µM), without a hit: top-dose activity change, negative = inhibition, actives largely listed as inhibitors | recombinant caspase-7, Ac-DEVD-AFC fluorescence rate; active means well fitted inhibition curve with a large enough effect in the main read-out, with a control signal flat, not every such curve was filed as active; inconclusive means small, poorly fitted or top-dose-only effect, or a change in a side signal; further: % of control where 0% means no effect
USP2a inhib: USP2a (human) protease inhibition; 0.1% of 60,000 active; USP2a enzymatic assay, qHTS inhibition; Potency, µM (series often up to 38.3 µM), for the others: at the top dose activity change, negative = inhibition, actives largely listed as inhibitors; O75604; further: nearly all actives have a fitted effect of over 60% in size
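Coupled readout: USP2-cleaved Ub-PLA2 (20nM final) turns over NBD C6-HPC (20uM final), Ex 460nm/Em 535nm after 2.5 h, time-zero read flagging artifacts. Enzyme (20nM final, pH 8.0 Tris) given 30 min RT with compound first; NEM defines full inhibition.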
An asterisk follows results filed as active; [ ] = dose if it differs, or a comment. This excerpt belongs to a sample that is enriched for hits. Unless noted, the call rests on the fitted dose curve; in most records, active means well fitted curve in the direction sought with a large enough effect; inconclusive means small, poorly fitted or top-dose-only effect, or another doubt; inactive means no such curve, though single readings can be large; an effect the other way counts as inactive or inconclusive. Potency means the concentration at half of the fitted maximal effect.

`Cn1cc(C2NC(=O)c3c(sc4c3CCCC4)N2)c2ccccc21` (stereo not given) gave Casp1 inh -8.3% and Casp7 inh -7.2%.
Oc1ccc(Nc2nc(N3CCCC3)c3ccccc3n2)cc1 was read as Casp1 inh -1.0%, GBA mod 8.85* and Casp7 inh 4.4%.
C[C@H](C(=O)c1ccccc1)[C@@H](c1ccccc1)N1CCOCC1 was read as Casp1 inh 1.4%[11.5 µM] and Casp7 inh -0.1%[11.5 µM].
Screening Cc1cc(-c2nnc3sc(C4CCCCC4)nn23)n[nH]1 returned Casp1 inh -1.0%, GBA mod >76.9, Casp7 inh 2.8% and USP2a inhib 6.7%.
For CCCCN(C)S(=O)(=O)c1ccc(C(=O)Nc2nnc(-c3cccs3)o2)cc1 the results were Casp1 inh -1.1%, GBA mod 8.22*, Casp7 inh 0.3% and USP2a inhib 58.0%.
COc1cccc(-c2cc(C(=O)Nc3cccc(O)c3)no2)c1 was read as Casp1 inh -1.6%, GBA mod 14.6*, Casp7 inh -1.0% and USP2a inhib -0.1%.
O=S(=O)(Nc1cc(Cl)ccc1N1CCCCC1)c1cccs1 was read as Casp1 inh -1.5%, GBA mod 15.4*, Casp7 inh -3.4% and USP2a inhib 26.1%.
`N#Cc1ccc(-c2nnnn2-c2ccc3c(c2)OCO3)cc1` gave Casp1 inh -1.8%, GBA mod 14.8*, Casp7 inh -1.2% and USP2a inhib 35.0%.
Screening COc1ccccc1NC(=O)c1ccc(NS(=O)(=O)c2c(C)noc2C)cc1 returned Casp1 inh 1.9%, GBA mod inactive, Casp7 inh 2.4% and USP2a inhib 0.3%.
COc1ccc(NC(=O)c2ccc(NS(=O)(=O)c3c(C)noc3C)cc2)cc1OC was read as Casp1 inh -3.4%, GBA mod 0.295*, Casp7 inh 2.3% and USP2a inhib 12.7%.
Screening COc1cccc(NC(=O)N(CCCN2CCOCC2)C(C)c2cc3cccc(OC)c3o2)c1 (stereo not given) returned Casp1 inh 0.5%, GBA mod 9.63*, Casp7 inh 0.3% and USP2a inhib 39.5%.
`Cc1noc(/C=C/N(C)C)c1S(=O)(=O)N1CCCC(C(=O)NCc2ccc(F)cc2)C1` (stereo not given) gave Casp1 inh -4.1% and Casp7 inh -6.2%.
Screening COC(=O)c1sccc1NC(=O)c1cc(C)on1 returned Casp1 inh -3.1%, GBA mod >76.9, Casp7 inh -0.8% and USP2a inhib 3.7%.
`Oc1cc(O)cc(/C=C\c2ccc(O)c(O)c2)c1` gave Casp1 inh inconclusive, Casp7 inh -7.7% and USP2a inhib -3.5%.
`Nc1ccn([C@H]2O[C@@H](COP(=O)(O)O)[C@@H](O)[C@H]2O)c(=O)n1` gave Casp1 inh 1.8%[11.5 µM] and Casp7 inh -0.8%[11.5 µM].
Screening CN1CCc2c(cc(O)c(O)c2Cl)[C@H](c2cccc(Cl)c2)C1 returned Casp1 inh -1.2%, Casp7 inh -1.1% and USP2a inhib 18.5%.
O=C(CCCc1nc(-c2ccc(Cl)cc2)no1)Nc1cccnc1 was read as Casp1 inh -1.0%, Casp7 inh -1.3% and USP2a inhib 11.9%.
CN1C2CC(OC(=O)C(CO)c3ccccc3)C[C@@H]1[C@H]1OC21 (stereo not given in full) was read as Casp1 inh 2.1%, Casp7 inh 0.7% and USP2a inhib 6.2%.
For CC/C=C\CC[C@H](OC(=O)c1ccc(Br)cc1)C1=CCCCC1=O the results were Casp1 inh -7.3%[11.5 µM] and Casp7 inh 1.4%[11.5 µM].
For N#Cc1sc2nc(-c3ccccc3)cc(-c3ccco3)c2c1N the results were GBA mod >76.9, Casp7 inh 25.1µM* and USP2a inhib 24.3%.
O=C(c1[nH]o[n+](=O)c1C(=O)c1csc2ccccc12)c1csc2ccccc12 was read as Casp1 inh -1.2%[11.5 µM] and Casp7 inh -1.8%[11.5 µM].
For O=S(=O)(NC1CCCC1)c1ccc(S(=O)(=O)N2CCCN(Cc3ccccc3)C2)cc1 the results were Casp1 inh -3.7%, GBA mod 14.7*, Casp7 inh -2.7% and USP2a inhib 3.1%.
COc1cccc(NS(=O)(=O)c2ccc(Br)s2)c1 was read as Casp1 inh -1.2%, GBA mod 14.3*, Casp7 inh -2.6% and USP2a inhib 10.6%.
CCn1cnc2cc(NCc3cccc(OC)c3O)ccc21 was read as Casp1 inh 0.2%, GBA mod 13.9*, Casp7 inh -0.9% and USP2a inhib 1.7%.
`O=C1C2C3C=CC(C3)C2C(=O)N1CNc1ccc(O)cc1` (stereo not given) gave Casp1 inh inconclusive, GBA mod 11.6*, Casp7 inh -24.9% and USP2a inhib 191.0%.
O=C(c1ccc(Cc2nc3ccccc3[nH]2)cc1)N1CCCCC1 was read as Casp1 inh -2.9% and Casp7 inh -2.9%.
For Cc1ccc(NCN2C(=O)C3C4C=CC(C4)C3C2=O)cc1 (stereo not given) the results were Casp1 inh 0.0%, Casp7 inh 0.8% and USP2a inhib -0.6%[7.66 µM].
Screening Cc1ccc(C(=O)Cn2c(NCCO)nc3ccccc32)cc1 returned Casp1 inh -0.2%, GBA mod 14.2*, Casp7 inh 0.2% and USP2a inhib 8.0%.
For ICCc1ccccc1 the results were Casp1 inh inconclusive and Casp7 inh -3.1%.
Screening O=C(CSc1nc2nc(-c3cccs3)cc(C(F)(F)F)c2c(=O)[nH]1)NCc1ccco1 returned Casp1 inh inconclusive, Casp7 inh inconclusive and USP2a inhib 2µM*.
COc1ccc(-c2cn3cc(Cl)ccc3n2)cc1OC was read as Casp1 inh -2.2%, GBA mod 2.83*, Casp7 inh -2.4% and USP2a inhib -4.5%.
CCCCOc1ccc(-c2c(C#N)c(N)nc(SCC(N)=O)c2C#N)cc1 was read as Casp1 inh -5.5%, GBA mod 8.78*, Casp7 inh -20.4% and USP2a inhib inconclusive.
Oc1ccccc1C1=Nc2nc3ccccc3n2C(c2ccccc2)C1 (stereo not given) was read as Casp1 inh -5.0%, GBA mod 14.9*, Casp7 inh -5.8% and USP2a inhib 41.1%.
CCCOC(=O)C1[C@H]2C(=O)N(C(C)c3ccc(OC)cc3)C[C@]23C=C[C@H]1O3 (stereo not given in full) was read as Casp1 inh -0.5%, GBA mod 12.8*, Casp7 inh -1.0% and USP2a inhib -1.6%.
For COc1ccccc1-c1nc(C#N)c(N2CCN(c3ccccc3)CC2)o1 the results were Casp1 inh -2.4%, GBA mod 10.1*, Casp7 inh -4.0% and USP2a inhib -6.6%.
